What was measured:
Assay type in all cases: functional
Plasmodium falciparum [1] = experiment: GSK_TCMDC: Inhibition of Plasmodium falciparum 3D7 in whole red blood cells, using parasite LDH activity as an index of growth. Test compounds present at 2uM
Plasmodium falciparum [2] = experiment: GSK_TCMDC: Inhibition of Plasmodium falciparum Dd2 in whole red blood cells, using parasite LDH activity as an index of growth. Test compounds present at 2uM
HepG2 = experiment: GSK_TCMDC: Percent inhibition of human HepG2 cell line. Test compounds present at 10uM.

| SMILES | Inhibition (Plasmodium falciparum [1]) [%] | Inhibition (Plasmodium falciparum [2]) [%] | Inhibition (HepG2) [%] |
| --- | --- | --- | --- |
| COc1ccc(-c2ccc(CNC(=O)c3ccc(Cl)cc3)c(F)c2)cc1CN1CCCN(C)CC1.O=C(O)C(F)(F)F | 99 | 48 | 25 |
| CCCCCCc1cc2cc(-c3csc(C=Cc4ccccc4)n3)c(=O)oc2cc1O | 96 | 75 | 17 |
| COc1ccc2c(C)cc(NCCCN(C)C)nc2c1.O=C(O)C(=O)O | 95 | 19 | 10 |
| CC(=O)Nc1ccc(CN2CCC(NC(=O)c3ccc(-c4cccc(F)c4)s3)CC2)cc1.O=C(O)C(F)(F)F | 96 | 13 | 6 |
| CC(C)c1ccc(CN2CCC(CNC(=O)c3cc(-c4cccc(C(F)(F)F)c4)cs3)C2)cc1.O=C(O)C(F)(F)F (stereo not drawn) | 99 | 60 | 36 |
| CCC[C@@H](C(=O)NCCc1cccc(OC)c1)N1C(=O)c2c(ccc(OC)c2OC)C1C(=O)Nc1c(C)cccc1C (stereo partly drawn) | 94 | 32 | 6 |
| O=C(Nc1ccc(F)cc1)c1ccc(C(=O)NC2CCN(CC3CCCCC3)CC2)cc1.O=C(O)C(F)(F)F | 99 | 0 | 34 |
| CCOCCCn1c(=N)c(C(=O)NC(C)c2ccccc2)cc2c(=O)n3cccc(C)c3nc21 (stereo not drawn) | 95 | 31 | 24 |
| CC(C)c1cccc(OCC2CCN(c3ncc(C(=O)Nc4ccccc4)cc3Cl)CC2)c1 | 89 | 88 | 9 |
| Cc1ccc(NC(=O)c2ccc(Cl)c(Cl)c2)cc1-c1ccc(C(=O)Nc2ccncc2)cc1 | 99 | 79 | 39 |
| O=C(NC(=S)Nc1cc(C(F)(F)F)cc(C(F)(F)F)c1)c1ccc(Cl)cc1 | 96 | 99 | 31 |
| CN(c1ccccc1)c1ccnc(NC(=N)Nc2ccc(Cl)cc2)n1 | 87 | 6 | 30 |
| CCn1c(-c2nonc2N)nc2c(-c3cccc(NC(=O)Nc4ccccc4OC)c3)ncc(OCCCN)c21.O=C(O)C(F)(F)F | 92 | 58 | 84 |
| CN1CCN(Cc2ccc(-c3ccc4c(Nc5ccc(Oc6ccccc6)cc5)ccnc4c3)o2)CC1 | 99 | 99 | 23 |
| O=C(Oc1ccc(Cl)cc1C(=O)Nc1ccc([N+](=O)[O-])cc1Cl)c1ccccc1 | 97 | 19 | 88 |
| O=C(Cn1c(CCc2cccc(F)c2F)nc(=O)c2ccccc21)N(CCN1CCCCC1)Cc1ccc(-c2ccc(C(F)(F)F)cc2)cc1.O=C(O)C(O)C(O)C(=O)O | 100 | 89 | 32 |
| CC(C)CNCc1ccc(-c2ccccc2CNC2CCN(Cc3ccccc3)CC2)cc1.O=C(O)C(F)(F)F | 100 | 41 | 28 |
| CC(=O)c1ccc(-c2ccccc2)s1 | 92 | 2 | 0 |

| SMILES | Inhibition (Plasmodium falciparum [1]) [%] | Inhibition (Plasmodium falciparum [2]) [%] | Inhibition (HepG2) [%] |
| --- | --- | --- | --- |
| O=C1CC(C(=O)O)CC(=O)N1 | 94 | 88 | 0 |
| CSC1=NC(=Nc2c(C)cccc2C)C2(CCC(C(C)(C)C)CC2)N1c1ccc(O)cc1.I (stereo not drawn) | 97 | 93 | 5 |
| O=C(O)C(F)(F)F.c1ccc2[nH]c(-c3ccc(-c4ccc(CN5CCN(CCN6CCOCC6)CC5)cc4)cc3)nc2c1 | 98 | 99 | 43 |
| O=C(Nc1ccc(C(F)(F)F)cc1)N[C@H]1CCN(CCCCCNC(=O)C2CC2c2ccc(Cl)c(Cl)c2)C1 (stereo partly drawn) | 96 | 0 | 41 |
| O=C(CCc1cccc(O)c1)NCC(NCCCNc1cc(=O)c2ccccc2[nH]1)c1cc(Br)cc(Br)c1 (stereo not drawn) | 86 | 37 | 0 |
| CS(=O)(=O)c1ccccc1CNC(=O)c1ccc(-c2ccc(-c3nc4cc(C(F)(F)F)ccc4[nH]3)s2)cc1 | 96 | 76 | 90 |
| COc1ccc(C(=O)Cn2nc(-c3ccc(Cl)cc3)ccc2=O)c(OC)c1 | 93 | 70 | 0 |
| Cc1nc2nc(N)nc(N)c2c(C)c1Cc1ccccc1Cl.Cl | 93 | 0 | 63 |
| CCCOc1ccc(N2C(N)=NC(N)=NC2(C)C)cc1.Cl | 97 | 2 | 1 |
| O=C(/C=C/c1ccc(Cl)c(Cl)c1)NC1CCC(CN2CCC(c3nc4cccnc4[nH]3)CC2)CC1 (stereo not drawn) | 100 | 2 | 7 |
| COC(=O)c1cc(C(=O)CN(Cc2ccccc2)C(C)C)ccc1O.Cl | 97 | 0 | 7 |
| Cc1cc(N2CCCN(C)CC2)nc(Nc2ccc(Cl)cc2)n1 | 96 | 11 | 8 |
| Cc1[nH]c(C)c(-c2ccc(/C=C/c3ccccn3)cc2)c(=O)c1Cl | 97 | 96 | 0 |
| COc1ccc(-c2ccc(NC(=O)c3cccc(Cl)c3)cc2)cc1CN1CCCC1.O=C(O)C(F)(F)F | 100 | 84 | 35 |
| CN(c1ccc2c(c1)nc(Nc1ccc(Cl)cc1)n2C)c1ccnc(Nc2ccc(CS(C)(=O)=O)cc2)n1.Cl | 97 | 52 | 91 |
| CNCc1ccc2nc(-c3coc(Cc4cc(Cl)ccc4OCC(C)C)n3)[nH]c2c1.Cl | 100 | 95 | 34 |
| Cc1cccc2nc(-c3ccc(-c4cccc(CNC5CCN(C)CC5)c4)s3)[nH]c12.O=C(O)C(F)(F)F | 98 | 73 | 21 |
| COc1ccc(CNC2CCN(C)CC2)cc1-c1ccc(S(=O)(=O)NCCN2CCCC2)s1.O=C(O)C(F)(F)F | 90 | 1 | 2 |

Source: ChEMBL document CHEMBL1157539, “Thousands of chemical starting points for antimalarial lead identification” (Nature, 2010)
